In PubChem BioAssay (EPA / NIEHS):
Results filed as inconclusive are left out. Active and inactive are the calls of the source. How the source made its calls, unless noted: active means hit-call score of the fitted dose curve at least 0.9, where 1 is the maximum; inactive means score below 0.9.

Key:
[1] = CCTE_Shafer_MEA_dev_firing_rate_mean: CCTE's Neural Network Formation Assay for Mean Firing Rate, Shafer Lab (AID 2284031);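 further: AUC of well mean spike rate recorded on DIV 5 7 9 and 12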
Method in brief: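 Extracellular spike frequency, AUC over DIV 5–12 recordings, in rat cortical neuron MEA cultures dosed from plating; loss direction vs DMSO.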

[2] = CCTE_Shafer_MEA_dev_active_electrodes_number: CCTE's Neural Network Formation Assay for Number of Active Electrodes, Shafer Lab (AID 2284040; active means hit-call score of the fitted dose curve at least 0.9, where 1 is the maximum)
Method in brief: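 Developing rat cortical networks on MEAs, exposed DIV 0–12. Value is the AUC of active-electrode counts (≥5 spikes/min) from days 5, 7, 9, 12, relative to DMSO.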

[3] = CCTE_Shafer_MEA_dev_burst_rate: CCTE's Neural Network Formation Assay for Burst Rate, Shafer Lab (AID 2284042)
Method in brief: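 Developmental network assay measuring how 12-day exposure of rat cortical neuron cultures alters bursting on extracellular MEA recordings. Values are AUC of well-mean burst rate across four recording days, relative to DMSO vehicle.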

[4] = CCTE_Shafer_MEA_dev_bursting_electrodes_number: CCTE's Neural Network Formation Assay for Number of Bursting Electrodes, Shafer Lab (AID 2284043; active means hit-call score of the fitted dose curve at least 0.9, where 1 is the maximum)
Method in brief: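 Number of electrodes reaching ≥1 burst every 2 min was recorded at DIV 5, 7, 9 and 12 and collapsed as trapezoidal area under the curve. Cultures were rat cortical neurons on MEA plates, dosed continuously from plating with medium and treatment refreshed on DIV 5 and 9.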

[5] = CCTE_Shafer_MEA_dev_burst_duration_mean: CCTE's Neural Network Formation Assay for Mean Burst Duration, Shafer Lab (AID 2284045)
Method in brief: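 Mean single-electrode burst duration (first to last spike), averaged over bursting electrodes per well, then integrated as area-under-curve across recordings at days 5, 7, 9 and 12. Rat cortical cultures on MEAs, compound present from plating, refreshed at feeds.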

[6] = CCTE_Shafer_MEA_dev_inter_network_spike_interval_mean: CCTE's Neural Network Formation Assay for Mean Inter-network Spike Interval, Shafer Lab (AID 2284047)
Method in brief: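 Compound was given at plating to primary rat cortical neurons and renewed with full medium changes on DIV 5 and 9. Extracellular activity was recorded on days 5, 7, 9, 12; AUC values were fitted for loss relative to DMSO control.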

[7] = CCTE_Shafer_MEA_dev_network_spike_number: CCTE's Neural Network Formation Assay for Number of Network Spikes, Shafer Lab (AID 2284048);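 further: synchronized bursts across electrodes counted on days 5 7 9 12 and integrated as AUC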
Method in brief: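 Number of network spikes (coordinated firing across electrodes) recorded on days 5, 7, 9 and 12 and summarised as area under the curve. Rat cortical cultures on MEA, continuous compound exposure with full medium/treatment exchange at DIV 5 and 9.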

[8] = CCTE_Shafer_MEA_dev_network_spike_peak: CCTE's Neural Network Formation Assay for Mean Number of Electrodes in Network Spike, Shafer Lab (AID 2284049);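 further: fitted for loss of signal meaning fewer electrodes in network spikes than DMSO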
Method in brief: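 Rat cortical primary culture, 1.5 x 10^5 cells/well, 48-well MEA (16 electrodes/well). Dosing day 0 through DIV 12, full media/compound exchange DIV 5, 9. AxIS adaptive spike detection; AUC over days 5/7/9/12; loss-of-signal vs DMSO.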

[9] = CCTE_Shafer_MEA_dev_spike_duration_mean: CCTE's Neural Network Formation Assay for Mean Spike Duration, Shafer Lab (AID 2284051);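 further: mean network spike duration pooled as area under curve over DIV 5 to 12 recordings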
Method in brief: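 With DMSO as baseline, loss of mean network spike duration was scored from extracellular recordings of rat cortical neurons on MEA plates. Exposure spanned plating to DIV 12; the four recording days were collapsed into one AUC value.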

[10] = CCTE_Shafer_MEA_dev_network_spike_duration_std: CCTE's Neural Network Formation Assay for Standard Deviation of Network Spike Duration, Shafer Lab (AID 2284052);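 further: hits are decreases in network spike duration SD versus DMSO vehicle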
Method in brief: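 Developing networks of rat cortical neurons were exposed over twelve days in vitro on 48-well MEA plates. Trapezoidal AUC of recordings (DIV 5–12) was analysed for signal loss relative to DMSO vehicle.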

[11] = CCTE_Shafer_MEA_dev_per_network_spike_spike_number_mean: CCTE's Neural Network Formation Assay for Mean Number of Spikes in a Network Spike, Shafer Lab (AID 2284053)
Method in brief: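 First, rat cortical cells (1.5 x 10^5/well) were seeded onto MEA wells; second, dosing began at plating and was refreshed on DIV 5 and 9; finally, network-spike spike counts across DIV 5–12 were summarized as AUC.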

[12] = CCTE_Shafer_MEA_dev_per_network_spike_spike_percent: CCTE's Neural Network Formation Assay for Percent of Spikes in a Network Spike, Shafer Lab (AID 2284054)
Method in brief: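 Metric: fraction of spikes falling in a 0.05 s window at network-spike peaks. Recordings were made on days 5, 7, 9 and 12 and collapsed by trapezoidal AUC. Cultures were rat cortical neurons on MEA plates, dosed continuously from plating, re-dosed at media changes.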

[13] = CCTE_Shafer_MEA_dev_LDH: CCTE's Lactate Dehydrogenase Assay for Cytotoxicity in the Neural Network Formation Assay, Shafer Lab (AID 2284068; active means hit-call score of the fitted dose curve at least 0.9, where 1 is the maximum;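 further: exposure for twelve days from plating with re-dosing on DIV 5 and 9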)
Method in brief: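 Developing rat cortical networks on MEA plates are exposed to compound for 12 days from plating. LDH activity is measured spectrophotometrically, with DMSO as baseline.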

[14] = CCTE_Shafer_MEA_dev_mutual_information_norm: CCTE's Neural Network Formation Assay for Mutual Information Normalization, Shafer Lab (AID 2284091)
Method in brief: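 Shared information across electrodes, tracked on days 5, 7, 9 and 12 of network development and collapsed as trapezoidal area under the curve. Rat cortical cultures were treated continuously from plating, with treatment renewed at feeds on DIV 5 and 9; DMSO baseline, negative-direction fit.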

[15] = CCTE_Shafer_MEA_dev_correlation_coefficient_mean: CCTE's Neural Network Formation Assay for Mean Correlation Coefficient, Shafer Lab (AID 2284093)
Method in brief: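 Extracellular firing from rat cortical networks on 48-well MEAs, DMSO-referenced, negative fitting direction. Compound present from plating to DIV12; mean pairwise correlation per well integrated over DIV5–12 recordings by trapezoidal AUC.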

[16] = UKN2_HCS_IMR90_neural_migration: University of Konstanz (UKN) Leist Lab Neural Crest Cell Migration Assay in human induced IMR90 Pluripotent Stem Cells (UKN2) (AID 2284204); conditions: actives raise or lower the signal
Method in brief: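 High-content imaging of calcein-AM and Hoechst stained cells quantifies migration into a stopper-defined gap after 24 h compound exposure. Neural crest cells from IMR90 iPSC migrated 24 h in EGF/FGF N2-S medium before dosing; DMSO baseline.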

[17] = IUF_NPC1b_proliferation_BrdU_72hr: Leibniz Research Institute for Environmental Medicine (IUF) 72-hour Neural Progenitor Cell Bromodeoxyuridine (BrdU) Proliferation Assay (NPC1b) (AID 2284207)
Method in brief: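 Human fetal cortex-derived (GW 16-19) neural progenitor spheres, 0.25-0.35 mm, one per well in EGF/FGF proliferation medium, exposed to compound for 72 h at 37C, pH 7.2-7.6. BrdU incorporation over the final 16 h read by luminescence ELISA, relative to DMSO.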

[18] = IUF_NPC1a_proliferation_area_72hr: Leibniz Research Institute for Environmental Medicine (IUF) 72-hour Neural Progenitor Cell Proliferation Area Assay (NPC1a) (AID 2284208)
Method in brief: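 Spheres of 0.3 mm are plated singly in growth-factor medium and exposed from day 0. After three days at 37C and 5% CO2, sphere area is measured by phase contrast imaging, with activity referenced to DMSO.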

[19] = IUF_NPC1_viability_72hr: Viability Assessment at 72 hours in the Leibniz Research Institute for Environmental Medicine (IUF) Neural Progenitor Cell Proliferation Assay (NPC1) (AID 2284209)
Method in brief: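 Three-day continuous exposure of human neural progenitor spheres under EGF/FGF-driven proliferation; cell viability scored by alamar blue signal versus DMSO.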

[20] = CCTE_Mundy_HCI_Cortical_Synap_Neur_Matur_NeuriteSpotCountPerNeuriteLength: CCTE's Synaptogenesis and Neurite Maturation Assay in rat cortical cells for Neurite Spot Count per Neurite Length, Mundy Lab (AID 2284210)
Method in brief: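 Synaptophysin spots per unit neurite length, measured by automated imaging of MAP2/synaptophysin/Hoechst-stained neurons. Cultures from rat cortex received chemical at DIV 7 with media change through DIV 12; glial growth arrested by AraC at DIV 5; DMSO baseline.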

[21] = CCTE_Mundy_HCI_Cortical_Synap_Neur_Matur_BPCount: CCTE's Synaptogenesis and Neurite Maturation Assay in rat cortical cells for Branch Point Count, Mundy Lab (AID 2284211)
Method in brief: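 In this multiplexed morphology assay, cortical cells from rat receive chemicals at DIV 7 and are fixed at DIV 12, then immunostained and imaged; branch points are counted, with DMSO as baseline.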

Measured: AC50

CCOP(=S)(OCC)SCS(=O)C(C)(C)C (stereo unspecified)
active: [8] 555 nM | [17] 2.34 µM
inactive: all other assays above
